Only some compounds are listed: those with a hit (about 4% of all), similar ones and a draw of the others.
EWS-Fli inh = EWS/Fli transcriptional activity inhibition | hit rate 0.67% among 350,000 | A673 NR0B1-luciferase reporter, viability-normalised | AID 651661 | inhibition, % at 12.6 µM;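 active means mean inhibition of at least 50% after viability correction, with every replicate also passing that limit; inconclusive means mean reaches 50% but only one of two replicates passes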;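 further: firefly luciferase signal divided by Alamar Blue viability fluorescence both relative to DMSO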
esBAF inh = blocks esBAF chromatin remodeling in mouse ES cells; Bmi1-luciferase knock-in reporter, 24 h; 100% = twice the neutral-well signal; reporter increase, % at 12.5 µM; hit rate 2% among 350,000; in the data active means activation above about 40%; inconclusive means no clear call, values can overlap the other calls;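 further: 0% = median of the plate's neutral control wells and 100% = double that signal; a rise in the Bmi1 reporter signal indicates esBAF inhibition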
Wnt act = activates Wnt/beta-catenin signaling in a reporter cell assay; activator, plate reader; activation, % at 9.35 µM; hit rate 1.2% among 300,000; AID 743398; in the data active means activation above about 30%, passing the limit was not always enough; inconclusive means no clear call, values can overlap the other calls;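 further: 0% = neutral control wells and 100% = positive control wells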
MITF TRPM1 inh = MITF TRPM1 promoter inhibition in SK-MEL-5 cells | SK-MEL-5 TRPM1 promoter luciferase, 24 h | inhibition, % at 12.5 µM | AID 488899 | hit rate 0.83% among 330,000;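 active means mean inhibition across replicates of 60% or more, whatever share of single replicates reaches that level; inconclusive means some that reach 60%, reason not given; inactive means mean inhibition across replicates below 60%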
PAX8 inh HTS = PAX8 transcriptional activity inhibition. RMG-I TPO-luciferase reporter, SteadyGlo, 24 h. inhibition, % at 12.6 µM. hit rate 1.2% among 360,000. AID 652154;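 active means mean replicate inhibition at least 60% with every replicate also reaching 60%; inconclusive means only one of the two criteria is met; inactive means mean below 60% and not all replicates reaching 60%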;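 further: luciferase light reporting Pax8 driven TPO promoter activity; plate controls were median of neutral control wells for no effect and mitoxantrone controls for full effect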
MITF act = MITF TRPM1 promoter activation in melanoma cells; SK-MEL-5 TRPM1-promoter luciferase, 24 h; % of positive control, neutral wells = 0; hit rate 0.75% among 300,000; activation, % at 12.5 µM;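 active means mean activation of at least 80% with every replicate also reaching 80%; inconclusive means mean reaches 80% but some replicate falls short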;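 further: 0% = neutral control wells and 100% = parthenolide positive control wells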
* hit, by the source's call; ? = inconclusive; nt = no result given.

SMILES	EWS-Fli inh	esBAF inh	Wnt act	MITF TRPM1 inh	PAX8 inh HTS	MITF act
Cc1ccc(C(=O)CSc2nnc(-c3cccs3)n2C)o1	-16	12	-1	nt	-29	nt
CCNC(=O)C[C@@H]1C=C[C@H](NC(=O)NC2CCCCC2)[C@H](CO)O1	-4	0	nt	nt	-7	nt
C[C@@H]1CCCCO[C@H](CN(C)S(=O)(=O)c2cn(C)cn2)[C@H](C)CN([C@H](C)CO)C(=O)c2cc(NS(=O)(=O)c3ccccc3)ccc2O1	nt	nt	nt	nt	-2	nt
C[C@H](CO)N1C[C@H](C)[C@H](CN(C)Cc2ccc(Cl)c(Cl)c2)Oc2ccc(NS(=O)(=O)c3cn(C)cn3)cc2CC1=O	65*	15	nt	nt	23	nt
C[C@@H]1CCCCO[C@H](CN(C)Cc2ccc3c(c2)OCO3)[C@@H](C)CN([C@@H](C)CO)C(=O)c2cc(NS(C)(=O)=O)ccc2O1	-8	-23	nt	nt	-42	nt
C[C@H]1CCCCO[C@@H](CN(C)Cc2ccc(C(F)(F)F)cc2)[C@@H](C)CN([C@@H](C)CO)C(=O)c2cc(NC(=O)Cc3ccccc3)ccc2O1	13	0	nt	nt	82*	nt
COc1cc(/C=C2/SC(=Nc3ccc(O)cc3)NC2=O)ccc1O	54*	nt	4	8	56	-4
O=C(Nc1ccc2c(c1)OCCO2)c1ccc(CN2CCOCC2)cc1	nt	56*	nt	-49	nt	51
O=C1C=C(NCc2ccco2)CCC1	-5	0	-3	11	nt	-9
COc1ccc(C(=O)COC(=O)c2sccc2C)cc1OC	-80	91*	45*	-111	-93	103*
O=C(CCN1CCCCC1)NCC[C@H]1CC[C@H](NC(=O)Cc2cccnc2)[C@H](CO)O1	-3	-1	nt	nt	-2	nt
COc1ccccc1C(=O)COC(=O)C1(C)CC1(Cl)Cl (stereo not drawn)	0	60*	-3	-59	-12	61
CN1CCc2c(sc(NC(=O)c3ccco3)c2C(N)=O)C1	-27	-1	3	-12	-31	13
CNc1ccc(Br)cc(C(=O)/C=C/c2cccc(OC)c2OC)c1=O	nt	8	nt	13	nt	nt
CCCC(=O)NC(c1cccc([N+](=O)[O-])c1)c1ccc2cccnc2c1O (stereo not drawn)	11	-53	-2	nt	78*	nt
CCOC(=O)c1c(C)oc2c1c(C=NCc1ccccn1)c(O)c1ccccc12	-21	nt	7	30	-5	-32
CCCC(=O)N/N=C1\CS(=O)(=O)N(C)c2ccsc21	-1	-1	-1	-1	14	5
Fc1ccc(-c2cc3nc4c(c(N5CCOCC5)n3n2)CCCC4)cc1	-62	53*	9	-23	nt	29
COc1cc2ccccc2cc1C(=O)Nc1ccc(C)cn1	-42	?	35*	-34	-71	35
COc1ccc(-c2cc3nc4n(c(=O)c3s2)CCC4)cc1	?	-67	-6	51	nt	-53
CO[C@@H]1CN(C)C(=O)c2cc(NS(=O)(=O)c3cn(C)cn3)ccc2OC[C@@H](C)N(C)C[C@@H]1C	0	3	nt	nt	1	nt
CCc1ccc(-c2cn3nc(C)c(C)nc3n2)cc1	nt	-80	nt	77*	nt	nt
CC(=NNC(=S)N1CC2CCC(CC2)C1)c1cnccn1	3	nt	-4	65*	16	-67
Cc1cc(C)c[n+](C2=C([O-])c3ccccc3C(=O)/C2=N\S(=O)(=O)c2cccs2)c1	9	nt	-2	105*	-6	-104
COC(=O)CS(=O)(=O)c1nnc([C@H](Cc2ccccc2)NC(=O)OC(C)(C)C)o1	nt	nt	nt	79*	nt	-80
SMILES	EWS-Fli inh	esBAF inh	Wnt act	MITF TRPM1 inh	PAX8 inh HTS	MITF act
C=CCNC(=O)[C@@H]1[C@H]2C(=O)O[C@H](c3ccccc3)[C@H](c3ccccc3)N2[C@H](c2ccc(OCCO)cc2)[C@@]12C(=O)Nc1ccc(C#CCCO)cc12	-7	nt	nt	nt	-2	nt
O=C(Nc1ccc(Cl)c(NC(=O)c2cccs2)c1)c1ccco1	6	-1	2	3	6	nt
O=C1CCC(c2ccc3ccccc3c2)O1 (stereo not drawn)	-42	10	4	-22	-81	19
c1ccc2cc(C3OCC4(CCCC4)CO3)ccc2c1	-103	71*	0	nt	-203	nt
CSc1nc(-c2ccc(C)cc2)nc(C(Cl)Cl)n1	nt	nt	nt	77*	nt	nt
CCSc1nc(-c2ccccc2)nc(C(Cl)Cl)n1	50	-76	-23	96*	96*	-96
c1ccc(Nc2nc(NCc3ccco3)c3ccccc3n2)cc1	9	nt	-16	5	67*	nt
Cc1nc(NC(=O)c2ccccc2O)sc1C	-49	35	11	-83	-139	?
O=C(Nc1ccc2c(c1)OCCO2)N1CCN(c2ccc(F)cc2)CC1	nt	24	4	-4	nt	0
O=C(/C=C/c1c(F)cccc1Cl)Nc1nc2ccccc2[nH]1	-51	nt	37*	-84	-179	?
Cc1ccc(-c2cc(C(=O)N3CCOCC3)c3cc(C)ccc3n2)cc1	-24	13	31*	-22	-12	28
C[C@H](NC(=O)C[C@@H]1CC[C@H](NC(=O)CN2CCOCC2)[C@@H](CO)O1)c1ccccc1	-3	4	nt	nt	-21	nt
O=C(N/N=C/c1ccccc1[N+](=O)[O-])c1cccs1	-91	nt	45*	-48	-62	nt
COc1ccc(-c2nc(Cc3ccc(Cl)cc3)no2)cc1OC	nt	nt	nt	-2	nt	1
Fc1ccc(-n2nnc(-c3ccnc4ccccc34)n2)cc1	-100	61*	?	nt	-129	nt
C[C@@H]1CCCCO[C@H](CN(C)C(=O)C2CCCCC2)[C@H](C)CN([C@@H](C)CO)C(=O)c2cc(NS(=O)(=O)c3ccc(Cl)cc3)ccc2O1	12	13	nt	nt	76*	nt
C[C@H]1CCCCO[C@@H](CN(C)CC2CCCCC2)[C@@H](C)CN([C@@H](C)CO)C(=O)c2cc(NS(=O)(=O)c3ccccc3)ccc2O1	13	0	nt	nt	25	nt
Cc1cc(/C=c2/sc3nc4ccccc4n3c2=O)c(C)n1-c1ccccn1	nt	-79	nt	86*	nt	-85
COc1ccc2c3c(n(C)c2c1)[C@H](CO)N(S(C)(=O)=O)CC31CCN(C(=O)Nc2cccc(F)c2)CC1	20	nt	nt	nt	4	nt
CC(=O)Nc1ccc(-c2nc3cc(Cl)ccc3o2)cc1	-70	7	18	-78	-23	nt
C[C@H](CO)N1C[C@H](C)[C@@H](CN(C)Cc2ccc(C(=O)O)cc2)Oc2ccc(NC(=O)Cc3ccccc3)cc2CC1=O	0	-4	nt	nt	0	nt
O=C(C[C@H]1CC[C@H]2[C@@H](COC[C@H](O)CN2C(=O)Cc2ccccc2)O1)NC1CCCC1	-6	1	nt	nt	-10	nt
Nc1nc(-c2cccs2)c(CC(=O)O)s1	-8	4	-2	-2	-33	0
C[C@H]1CN([C@@H](C)CO)C(=O)c2cccc(NC(=O)NC3CCCCC3)c2O[C@H]1CN(C)Cc1ccc2c(c1)OCO2	16	13	nt	nt	22	nt
CCC(=O)N[C@@H]1C=C[C@H](CC(=O)NCc2cc(F)cc(F)c2)O[C@@H]1CO	4	0	nt	nt	-14	nt
CN(C)CCCNc1c2c(nc3ccccc13)CCC2	21	2	0	-13	2	15

Screens from PubChem BioAssay.
